Bioassay records from PubChem.
Rows were chosen to be rich in hits. Some 12% of all compounds tested hit in one or more screens of this group.
WT yeast gro inh – growth inhibition of WT yeast, mitochondrial fusion screen; mitochondrial fusion phenotypic screen, WT strain; inhibition, % at 10 µM; 2.1% of 190,000 active; AID 1362; in the data active means inhibition above about 58%; tested in S. cerevisiae
Arbovirus anti – blocks arbovirus infection. arbovirus infection cell-based antiviral screen. inhibition, % at 10 µM. 0.37% of 200,000 active. AID 1251; in the data active means inhibition above about 30%
CHOP inhibitor – inhibitors of CHOP induction in ER stress response | CHO-K1 CHOP-promoter luciferase, tunicamycin-induced, 15-18 h | inhibition, % at 10 µM | 3.8% of 220,000 active;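 active means compounds that reduced the stress-induced luciferase reporter signal by more than about 70% of percent inhibition, limit read from the data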;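 further: 0% = tunicamycin plus vehicle and 100% = wells without tunicamycin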
Lmaj promast – inhibitors of Leishmania major promastigote growth | Leishmania major promastigotes, resazurin fluorescence viability | 9% of 200,000 active | AID 1063 | inhibition, % at 10 µM; in the data active means inhibition above about 50%;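 further: promastigotes grown with compound for 44 hours at 28 °C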
Active calls of the source: *; . = not tested or not shown.

SMILES | WT yeast gro inh | Arbovirus anti | CHOP inhibitor | Lmaj promast
CC(C)c1ccccc1NC(=S)N1CCN(Cc2ccc3c(c2)OCO3)CC1 | 40 | 0 | 10 | 77*
CCN(CC)c1ccc(NC(=O)CCNC(=O)c2ccco2)cc1 | -14 | -5 | 24 | 90*
C=CCn1c(COc2ccccc2-c2ccccc2)nnc1SCC(=O)NC(=O)NCc1ccco1 | 95* | -7 | 28 | -3
CCCOC(=O)COC(=O)c1ccccc1NC(=O)c1ccccc1 | -4 | -7 | 63 | -2
COc1ccc(CNc2nc(SCc3cc(=O)n4cc(Cl)ccc4n3)nc3ccccc23)cc1 | 2 | 10 | 10 | 4
Cc1cc(C)cc(NS(=O)(=O)c2ccc3c(c2)c(=O)n(C)c(=O)n3C)c1 | -9 | -6 | 93* | 97*
O=C1C=C(Nc2ccccc2C(=O)O)c2ccccc2C1=O | . | . | 17 | .
CC(CNc1ccccc1O)C(=O)O (centres undefined) | -1 | 0 | 7 | -2
COc1ccc(NC(=S)Nc2cc(C)[nH]n2)cc1Cl | . | . | -6 | .
O=C1N=C(N2CCN(c3ccccc3)CC2)S/C1=C\c1cn[nH]c1-c1ccccc1 | -3 | 1 | 20 | 52*
Brc1cnc(N2CCCCC2)nc1N1CCOCC1 | 59* | 16 | 26 | -2
O=C1CC(C(=O)Nc2ccccc2)S/C(=N\NC(=O)c2ccccc2Cl)N1 (centres undefined) | 3 | 4 | -27 | -3
CCOC(=O)C1(CCOc2ccccc2)CCN(Cc2cnc(C)s2)CC1 | -1 | -3 | 13 | 79*
O=C(CSc1nc(C2CC2)nc2ccccc12)N1c2ccccc2Sc2ccccc21 | -2 | -5 | -35 | 50*
Cc1cccc(Nc2nc(N3CCCC3)nc(N3CCCC3)n2)c1 | 46 | -4 | 65 | 28
COc1ccc2nc(SCC(=O)NC3CCCc4ccccc43)[nH]c2c1 (centres undefined) | -6 | 2 | 53 | 75*
COc1ccc(N2CCN(C(CNC(=O)C(=O)NCc3cccs3)c3ccco3)CC2)cc1 (centres undefined) | -3 | 12 | -1 | 6
Cc1ccc(-n2cc(CNCCc3cscn3)c(-c3ccc(F)cc3)n2)cc1 | 69* | -39 | 85* | 75*
COC(=O)c1ccc(NC(=O)CNCc2ccncc2)cc1 | -12 | 7 | 2 | 56*
CNC(=O)COC(=O)[C@@H](Nc1ccc(S(=O)(=O)N2CCOCC2)cc1[N+](=O)[O-])C(C)C | -13 | 2 | -13 | 55*
Cc1ccc(NC(=O)COC(=O)c2ccc([N+](=O)[O-])o2)cc1S(=O)(=O)N1CCCCCC1 | 15 | 3 | 11 | -3
Cc1cc(NC(=O)CN2C(=O)NC(C)(c3ccc(Cl)cc3)C2=O)no1 (centres undefined) | -37 | 4 | 27 | 2
O=C(N=Nc1c(O)[nH]c2ccc([N+](=O)[O-])cc12)c1ccccc1Cl | . | . | 6 | .
Cc1cccc(C2CC(c3ccc(Br)cc3)Nc3nc(N)nn32)c1 (centres undefined) | 12 | 4 | 43 | 73*
O=C(CCS(=O)(=O)c1ccccc1)NCCS(=O)(=O)c1ccccc1 | -20 | 2 | -10 | -6
SMILES | WT yeast gro inh | Arbovirus anti | CHOP inhibitor | Lmaj promast
CCN1CCN(C(=O)N2CCOCC2)CC1 | -10 | -2 | -1 | -4
O=C(CN1N=C(c2ccc(Cl)cc2)CCC1=O)NCCN1CCc2ccccc2C1 | 9 | -15 | 38 | -1
O=C1COc2ccc(N3C(=O)C=CC3=O)cc2N1 | 4 | 0 | 95* | -2
COc1ccc(CCN2C(=O)CC(N3CCN(C/C=C/c4ccccc4)CC3)C2=O)cc1OC (centres undefined) | . | . | 4 | .
CC(=O)OCC(CCn1cnc2cnc(N)nc21)COC(C)=O | -4 | 4 | 15 | .
O=C(Nc1ccccc1)c1ccc(S(=O)(=O)N2CCCC2)cc1 | -11 | -4 | -15 | -1
COc1ccc(N=c2scc(-c3ccc(S(=O)(=O)N4CCOCC4)cc3)n2CCCO)cc1 | -12 | 0 | 62 | -8
CCOC(=O)C1(C(C)(C)CC)CC(CSc2nc3ccccc3[nH]2)OC1=O (centres undefined) | 0 | 20 | 75* | 6
Cn1c(=O)c2c(SCc3cccnc3)nc(CC(C)(C)C)nc2n(C)c1=O | 48 | -19 | 57 | 91*
CC(C)c1ccc(NC(=S)NC2CCN(Cc3ccccc3)CC2)cc1 | 18 | -26 | 60 | 92*
Cn1cc(Br)c(-c2cccc(NC(=O)CC(C)(C)CC(=O)O)c2)n1 | . | . | -2 | .
O=C(NNc1ccc([N+](=O)[O-])cc1)C12CC3CC(CC(C3)C1)C2 | 0 | 3 | 28 | -4
COC(=O)c1cn(N(C)c2ncc(C(F)(F)F)cc2Cl)c(=O)c2ccccc12 | 72* | -4 | -53 | 1
Cc1cc(C)n(-c2cc(N3CCN(C(=O)c4ccc(C(C)(C)C)cc4)CC3)ccc2[N+](=O)[O-])n1 | 1 | -9 | 73* | 6
C=CCN(c1ccc(C(=O)Nc2ccc(NC(C)=O)cc2)cc1)S(C)(=O)=O | -7 | -9 | -2 | 1
Cc1ccc(N2CCN(S(=O)(=O)N3CCCCC3)CC2)cc1Cl | -5 | 4 | 32 | 76*
CC(C)CCn1c(SCC(=O)N2CC(=O)Nc3ccccc32)nc2scc(-c3cccs3)c2c1=O | 5 | 3 | 37 | 4
